We go through 15 compounds from the supplement of paper PMC12350171.

Where a name gives a salt, the structure may show the parent alone. Unmarked numbers belong to inactive results.

Common to all, as to conditions: 20 µM
Assay [1] concerns Haemophilus parainfluenzae. The assay is described as follows: growth AUC normalised to DMSO control (fraction of control); higher = less growth inhibition, active = hit call of the paper. The gist of the method: (§1)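 Hemin and NAD were added to the medium for Haemophilus parainfluenzae. All pathogens, after two anaerobic passages, were inoculated at a starting OD578 of 0.01 into pre-reduced mGAM plates with 20 μM compound and 1% DMSO under breathable seals, and OD578 was read hourly for 24 h in three biological replicates. AUC of each growth curve was obtained with the trapezoidal rule up to the exponential-to-stationary transition and normalised to DMSO controls from the same plate.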

In assay [2] the test system is Salmonella enterica typhimurium. Described as above. The essentials: as §1
Another assay concerns Shigella flexneri. Described as above. The gist of the method:
as §1

The next assay deals with Vibrio cholerae. Described as above. The essentials: as §1
In assay [3] the test system is Yersinia pseudotuberculosis. The assay is described as above. The essentials: as §1
For another assay, the system named is P. vulgatus RND KO. As to the kind of experiment: growth AUC normalised to DMSO control (median) (fraction of control); higher = less growth inhibition, active = hit call of the paper. The gist of the method:
(§2)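 For normalised area under the curve, growth curves were truncated at entry into stationary phase, integrated by the trapezoidal rule and divided against vehicle wells on the same plate. The curves came from strains passaged twice overnight without oxygen and then grown in mGAM in 96-well plates at a starting OD578 of 0.01. Each well held an approved-drug library compound at 20 μM with 1% DMSO, and OD578 was read hourly for 24 h in an anaerobic incubator. Values are medians of three biological replicates.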

A further assay relates to P. vulgatus WT. The assay is described as above. The gist of the method: as §2
The subject of assay [4] is S. enterica typhimurium WT. Described as above. The gist of the method: as §2
In assay [5] the test system is S. enterica typhimurium tolC KO. The description is as above. The essentials:
as §2
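For growth AUC normalised to DMSO control (median) in this document: active when median AUC fell below 0.1.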

For the compound `O=P1(N(CCCl)CCCl)NCCCO1` (stereo not given) [Cyclophosphamide], the “growth AUC normalised to DMSO control” value was 1.04 in assay [1]; 1.02 in assay [2]; 1.01 in the assay on Shigella flexneri; 1.04 in the assay on Vibrio cholerae; 1.01 in [3]; 0.998 in the assay on P. vulgatus RND KO. In addition, the “growth AUC normalised to DMSO control” value in the assay on P. vulgatus WT was 1; in assay [4], 1.01; in [5], 0.997.
Turning to `C=CCC1(CC(C)C)C(=O)NC(=O)NC1=O` [Butalbital], the “growth AUC normalised to DMSO control” value in assay [1] was 0.978; in assay [2] it was 1; in the assay with Shigella flexneri it was 0.999; in the assay on Vibrio cholerae it was 1.02; in assay [3], 1; in the assay on P. vulgatus RND KO, 0.99. Besides, the results for the “growth AUC normalised to DMSO control” value (in the assay on P. vulgatus WT; in assay [4]; in assay [5]) were 0.998, 0.992 and 1.01, respectively.
In the case of `CCCN1C[C@H](CSC)C[C@@H]2c3cccc4[nH]cc(c34)C[C@H]21` [Pergolide mesylate], the “growth AUC normalised to DMSO control” value was 1 in assay [1]; 0.998 in [2]; 0.959 in the assay on Shigella flexneri; 0.956 in the assay with Vibrio cholerae; 1.01 in [3]; 0.986 in the assay with P. vulgatus RND KO. In addition, the “growth AUC normalised to DMSO control” value is 0.956 with P. vulgatus WT, 0.995 in assay [4] and 0.974 in assay [5].
Consider `CCOC(=O)c1cncn1[C@H](C)c1ccccc1` [Etomidate], for which the “growth AUC normalised to DMSO control” value in assay [1] was 1.02; in [2] it was 1.01; with Shigella flexneri it was 1; in the assay on Vibrio cholerae, 1.03; in [3] it was 0.984; in the assay on P. vulgatus RND KO, 1.07. The “growth AUC normalised to DMSO control” value was 1.1 with P. vulgatus WT, 1 in [4] and 0.978 in [5].
Consider `C[CH2][Hg][S]c1ccccc1C(=O)[O-].[Na+]` [Thimerosal], for which the “growth AUC normalised to DMSO control” value in assay [1] was 1.2; in assay [2], 0.932 (active); with Shigella flexneri it was 0.828 (active); in the assay with Vibrio cholerae, 0.935; in assay [3] it was 1; in the assay with P. vulgatus RND KO, 0.0191 (active). The “growth AUC normalised to DMSO control” value with P. vulgatus WT was 0.341; in assay [4], 0.91; in assay [5], 0.956.
Regarding `CN1CCN(C(=O)OC2c3nccnc3C(=O)N2c2ccc(Cl)cn2)CC1` (stereo not given) [Zopiclone], the “growth AUC normalised to DMSO control” value in assay [1] is 1.01; in [2], 0.996; in the assay with Shigella flexneri, 1; in the assay with Vibrio cholerae, 0.998; in assay [3], 0.996; in the assay on P. vulgatus RND KO, 0.999. The “growth AUC normalised to DMSO control” value is 1.01 in the assay with P. vulgatus WT, 0.994 in [4] and 0.999 in [5].
Take `CN1[C@@H]2CC[C@H]1C[C@@H](OC(=O)[C@H](CO)c1ccccc1)C2` [(L) Hyoscyamine]: the “growth AUC normalised to DMSO control” value was 0.945 in [1]; 0.983 in [2]; 1.04 in the assay with Shigella flexneri; 1.05 with Vibrio cholerae; 1.01 in assay [3]; 1 in the assay with P. vulgatus RND KO. Further, the “growth AUC normalised to DMSO control” value in the assay with P. vulgatus WT is 1; in assay [4], 1.01; in [5], 1.
In the case of `COc1ccc(C(CN(C)C)C2(O)CCCCC2)cc1` (stereo not given) [Venlafaxine], the “growth AUC normalised to DMSO control” value in assay [1] was 1.33; in [2], 0.98; with Shigella flexneri, 0.957; with Vibrio cholerae it was 0.984; in [3], 1.08; in the assay with P. vulgatus RND KO, 0.997. Further, the results for the “growth AUC normalised to DMSO control” value (in the assay with P. vulgatus WT; in [4]; in assay [5]) were 0.999, 0.997 and 1, respectively.
With `CCNCC(O)c1cccc(O)c1` (stereo not given) [Etilefrine hydrochloride], the “growth AUC normalised to DMSO control” value in [1] was 0.987; in [2], 0.976; in the assay on Shigella flexneri, 0.987; in the assay on Vibrio cholerae, 0.995; in assay [3], 0.979; in the assay with P. vulgatus RND KO, 0.997. Further, the “growth AUC normalised to DMSO control” value in the assay with P. vulgatus WT is 0.995; in assay [4] it was 0.993; in assay [5] it was 1.
Take `CCN[C@@H](C)Cc1cccc(C(F)(F)F)c1` [Dexfenfluramine hydrochloride]: the “growth AUC normalised to DMSO control” value was 1.01 in assay [1]; 0.995 in [2]; 1.02 with Shigella flexneri; 1.02 in the assay on Vibrio cholerae; 0.995 in assay [3]; 1 with P. vulgatus RND KO. Further, the results for the “growth AUC normalised to DMSO control” value (in the assay on P. vulgatus WT; in [4]; in assay [5]) were 1.02, 0.996 and 1, respectively.
Take `CN(C)C(=O)Oc1cccc([N+](C)(C)C)c1` [Neostigmine bromide]: the “growth AUC normalised to DMSO control” value is 1 in assay [1]; 1 in assay [2]; 0.994 in the assay with Shigella flexneri; 1.01 in the assay with Vibrio cholerae; 0.916 in assay [3]; 1 in the assay on P. vulgatus RND KO. For the same compound, the “growth AUC normalised to DMSO control” value in the assay on P. vulgatus WT is 0.997; in assay [4], 1; in assay [5] it was 1.01.
On to `C[C@]12CCC(=O)C=C1C=C[C@@H]1[C@@H]2CC[C@@]2(C)[C@H]1CC[C@@]2(O)CCC(=O)O` [Canrenoic acid potassium salt], for which the “growth AUC normalised to DMSO control” value in [1] was 0.979; in [2], 0.993; in the assay on Shigella flexneri, 0.97; in the assay with Vibrio cholerae it was 1.02; in assay [3], 0.983; in the assay on P. vulgatus RND KO, 1.01. Moreover, the figures for the “growth AUC normalised to DMSO control” value (in the assay with P. vulgatus WT; in assay [4]; in assay [5]) were 0.996, 1.01 and 1, respectively.
In the case of `NC(=O)C[S+]([O-])C(c1ccccc1)c1ccccc1` (stereo not given) [Modafinil], the “growth AUC normalised to DMSO control” value in [1] was 1; in [2] it was 0.994; in the assay on Shigella flexneri, 0.982; with Vibrio cholerae, 0.998; in assay [3], 0.998; in the assay with P. vulgatus RND KO, 1. Also, the “growth AUC normalised to DMSO control” value in the assay on P. vulgatus WT is 0.993; in assay [4], 1; in assay [5] it was 0.976.
For `CCC(=O)O[C@H]1CC[C@H]2[C@@H]3CCC4=CC(=O)CC[C@]4(C)[C@H]3CC[C@]12C` [Testosterone propionate], the “growth AUC normalised to DMSO control” value in assay [1] was 1.06; in [2], 1.02; in the assay on Shigella flexneri it was 1.03; in the assay on Vibrio cholerae, 1.04; in assay [3] it was 0.989; with P. vulgatus RND KO it was 1. The results for the “growth AUC normalised to DMSO control” value (with P. vulgatus WT; in assay [4]; in assay [5]) were 1.01, 1.02 and 0.911, respectively.
`CN1[C@@H]2C[C@@H](OC(=O)[C@H](CO)c3ccccc3)C[C@H]1[C@@H]1O[C@@H]12` [Scopolamine hydrochloride]: the “growth AUC normalised to DMSO control” value in [1] was 1.06; in assay [2], 1.03; in the assay with Shigella flexneri it was 1.06; in the assay with Vibrio cholerae it was 1.06; in assay [3], 1.03; in the assay on P. vulgatus RND KO it was 1.03. Moreover, the “growth AUC normalised to DMSO control” value with P. vulgatus WT was 1.05; in assay [4], 1; in assay [5] it was 1.01.
